# Assay results published in PubChem BioAssay (NCATS).
# Records with an inconclusive call do not appear. Entries that show only a call come without a potency. The source made the active and inactive calls. Calls follow the shape of the dose curve; as a rule, active = well fitted cell-killing curve with a large enough effect; inconclusive = small, poorly fitted or top-dose-only effect, or effect the other way; inactive = no such curve, though single readings can be large or run the other way.
# Assay: qHTS of pediatric cancer cell lines to identify multiple opportunities for drug repurposing: Confirmatory screen for Saos-2 cells (AID 1347127); also: nearly all actives have a fitted effect of over 60% in size
# Details: Saos-2 osteosarcoma cell viability; series mostly up to 45.9 µM
# Description: Drug repurposing or repositioning has been offered as a strategy for drug development in oncology programs. This approach has special potential for childhood cancers and other rare or orphan diseases, where the expected return on new drug development has been a disincentive to pharmaceuticals.
# In this project we exploit the poly-pharmacology of drugs to discover new indications via phenotypic screening of a panel of 19 well-characterized cell lines derived from solid tumors seen in children and adolescents. The goal is to identify approved drugs with previously unrecognized anticancer properties that has the potential to reveal new mechanisms and biological processes involved in carcinogenesis or drug resistance. We employed a titration-based paradigm (quantitative high-throughput screening or qHTS), where all compounds were tested at multiple concentrations for their effect on cell viability. Concentration-response curves (CRCs) were derived directly from the primary screen, and both potency and efficacy values were used to identify compounds with robust bioactivity profiles. We screened the NIH Chemical Genomics Center (NCGC) Pharmaceutical Collection (NPC) and Mechanism Interrogation Plate (MIPE) small molecule collections of approved and investigational compounds against these cell lines; and measured metabolically active cells after 48 hours of compound treatment as a proxy for cell viability.
# Assay Submitter: Nathalia J. Martinez, National Center for Advancing Translational Sciences, National Institutes of Health, Rockville, MD, USA; email: natalia.martinez@nih.gov
# [1] Shen, M et al. Quantitative high-throughput phenotypic screening of pediatric cancer cell lines identifies multiple opportunities for drug repurposing. Oncotarget 2017 Dec 19;9(4):4758-4772. PMID 29435139.
# The cells were obtained from University of North Carolina (UNC), Pediatric Preclinical Testing Program (PPT), and Coriell Institute (CI).
# qHTS cell viability assay:
# Cells were assayed in growth media at a density of 500-1,000 cells/well. Five microliters of cells were dispensed into 1,536-well, white, solid-bottom, TC-treated plates (Greiner Bio One) using a multidrop dispenser and incubated at 37 degrees C, 5% CO2, under a humidified atmosphere for 5 hours. Twenty-three nanoliters of compounds and controls (neutral control DMSO or positive control bortezomib at final concentration of 2.3 µM) were subsequently transferred by Kalypsys pintool. For primary screens, the MIPE collection was tested at 11-point dilutions (final concentrations range from 0.78 nM to 46 µM) and the NPC collection at 8-point dilutions (final concentrations range from 0.59 nM to 46 µM). Compounds tested in follow-up screens were assayed at 11-point dilutions. Cells were incubated for 48 hours, followed by addition of 3 µL of CellTiter-Glo (Promega). After a 15 min incubation at room temperature, samples were analyzed for luminescence intensity using a ViewLux High-throughput CCD imager equipped with clear filters.
# Potency is read from the fitted curve at half-maximal effect.
row,SMILES,Potency
1,CN(C)/N=N/c1nc[nH]c1C(N)=O,inactive
2,NC(CO)(CO)CO,inactive
3,C[C@]12C=CC(=O)C=C1CC[C@@H]1[C@@H]2[C@@H](O)C[C@@]2(C)[C@H]1CC[C@]2(O)C(=O)CO,inactive
4,NC(=O)CC[C@@H]1NC(=O)[C@H](Cc2ccccc2)NC(=O)[C@H](Cc2ccc(O)cc2)NC(=O)CCSSC[C@@H](C(=O)N2CCC[C@H]2C(=O)N[C@@H](CCCN=C(N)N)C(=O)NCC(N)=O)NC(=O)[C@H](CC(N)=O)NC1=O,inactive
5,CC(=O)OCC(=O)[C@@]1(OC(C)=O)[C@@H](C)C[C@H]2[C@@H]3C[C@H](F)C4=CC(=O)C=C[C@]4(C)[C@@]3(F)[C@@H](O)C[C@@]21C,inactive
6,COCc1c(C(C)C)nc(C(C)C)c(/C=C/[C@@H](O)C[C@@H](O)CC(=O)O)c1-c1ccc(F)cc1,0.0657 µM (active)
7,C=C1C[C@H]2[C@@H]3C=C(C)C4=CC(=O)CC[C@]4(C)[C@H]3CC[C@]2(C)[C@@]1(OC(C)=O)C(C)=O,inactive
8,COc1cc(C=C2CCC/C(=C\c3ccc(O)c(OC)c3)C2=O)ccc1O,11.7 µM (active)
9,CC1(C)O[C@@H]2C[C@H]3[C@@H]4CCC5=CC(=O)CC[C@]5(C)[C@@]4(F)[C@@H](O)C[C@]3(C)[C@]2(C(=O)CCl)O1,inactive
10,C[C@H]1C[C@H]2[C@@H]3CCC4=CC(=O)C=C[C@]4(C)[C@@]3(Cl)[C@@H](O)C[C@]2(C)[C@@]1(O)C(=O)CO,inactive
11,CCCCCCC[N+](CC)(CC)CCCCc1ccc(Cl)cc1,11.7 µM (active)
12,CCCCC(CC)CN=C(N)NC(N)=NCCCCCCN=C(N)NC(N)=NCC(CC)CCCC (configuration not stated),16.5 µM (active)
13,CC1(C)O[C@@H]2C[C@H]3[C@@H]4C[C@H](F)C5=CC(=O)CC[C@]5(C)[C@H]4[C@@H](O)C[C@]3(C)[C@]2(C(=O)CO)O1,inactive
14,O=C(CCCN1CCC(O)(c2ccc(Br)cc2)CC1)c1ccc(F)cc1,inactive
15,CCC(C(=O)OCCN(CC)CC)c1ccccc1 (configuration not stated),inactive
16,OC[C@H]1O[C@@H](n2cnc3c(=S)nc[nH]c32)[C@H](O)[C@@H]1O,4.65 µM (active)
17,CC(=O)O[C@]1(C(C)=O)CC[C@H]2[C@@H]3C[C@H](C)C4=CC(=O)CC[C@]4(C)[C@H]3CC[C@@]21C,inactive
18,CC(=O)Oc1ccc(C(c2ccc(OC(C)=O)cc2)c2ccccn2)cc1,inactive
19,CC(=O)OCC(=O)[C@@]12N=C(C)O[C@@H]1C[C@H]1[C@@H]3CCC4=CC(=O)C=C[C@]4(C)[C@H]3[C@@H](O)C[C@@]12C,0.737 µM (active)
20,C[C@@H]1C[C@H]2[C@@H]3CCC4=CC(=O)C=C[C@]4(C)[C@@]3(F)[C@@H](O)C[C@]2(C)[C@H]1C(=O)CO,inactive
21,C[C@]12CCC(=O)C=C1CC[C@H]1[C@@H]3CC[C@](O)(C(=O)CO)[C@@]3(C)C[C@H](O)[C@@]12F,inactive
22,Oc1ccc(O)cc1,inactive
